The full ranking holds about 16,000 sequences; the median of “rpm ratio (pull-down/input)” is about 0.5, and the highest 2% start at about 5.5. What follows is part of a selection rich in the highest values, with near analogues and random picks from the rest.
The sequences below were run against T1, MBP-FoxP3dN (Mus musculus, UniProt Q99JB6 188-423) (assay: PD-seq (MBP pull-down with sequencing); 20 mM Tris-HCl pH 7.5, 100 mM NaCl, 1.5 mM MgCl2, 0.4 uM protein, 0.1 uM dsDNA library, 30 min, room temperature, amylose pull-down; high values mean tight binding). Conditions: protein: recombinant; tags: His6-MBP; chain copies: 2; dsDNA, one strand shown.
T1 sequence: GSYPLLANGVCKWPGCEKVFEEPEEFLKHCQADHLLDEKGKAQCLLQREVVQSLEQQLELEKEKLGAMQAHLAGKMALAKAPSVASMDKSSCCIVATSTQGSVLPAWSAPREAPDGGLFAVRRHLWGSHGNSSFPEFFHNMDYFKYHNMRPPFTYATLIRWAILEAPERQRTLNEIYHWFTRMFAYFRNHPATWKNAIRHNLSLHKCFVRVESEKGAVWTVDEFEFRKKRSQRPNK
Method in brief: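 His6-MBP-tagged mouse FoxP3 or FoxP1 fragment lacking the N-terminus, expressed in E. coli, was mixed at 0.4 µM with 0.1 µM Klenow-filled double-stranded degenerate DNA library. Incubation was 30 min at room temperature in Tris pH 7.5 buffer with NaCl and MgCl2. Complexes were caught on amylose resin and washed three times; DNA was released with proteinase K, PCR-barcoded and Illumina-sequenced. Binding is reads-per-million enrichment, pull-down over input, with replicates pooled.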
“GATGATTGTTCTCCCAGCTGATGAATTGCCTCGGTCGAGTAAACAAATTTTCCTAATCTTTCTGTTCAAGCGCCATCTAC” was tested, and the binding signal was 0.565 RPM ratio (pull-down/input). “GATGATTGTTCTCCCAGCTGATGAATTCCGCATGTCGAGTAAACAAATTTTCCTAATCTTTCTGTTCAAGCGCCATCTAC” was tested, and the binding signal was 5.82 RPM ratio (pull-down/input). With “GATGATTGTTCTCCCAGCTGATGAATTAGTAAATTCGAGTAAACAAATTTTCCTAATCTTTCTGTTCAAGCGCCATCTAC” the binding signal was 0.68 RPM ratio (pull-down/input). For “GATGATTGTTCTCCCAGCTGATGAATTTTGTATCTCGAGTAAACAAATTTTCCTAATCTTTCTGTTCAAGCGCCATCTAC”, the binding signal was 5.89 RPM ratio (pull-down/input). In the case of “GATGATTGTTCTCCCAGCTGATGAATTTGGTAACTCGAGTAAACAAATTTTCCTAATCTTTCTGTTCAAGCGCCATCTAC”, the binding signal is reported as 1.38 RPM ratio (pull-down/input). “GATGATTGTTCTCCCAGCTGATGAATTGCGCGCATCGAGTAAACAAATTTTCCTAATCTTTCTGTTCAAGCGCCATCTAC” was tested, and the binding signal was 2.39 RPM ratio (pull-down/input). In the case of “GATGATTGTTCTCCCAGCTGATGAATTTATTGTGTCGAGTAAACAAATTTTCCTAATCTTTCTGTTCAAGCGCCATCTAC”, the binding signal is reported as 6.95 RPM ratio (pull-down/input). With “GATGATTGTTCTCCCAGCTGATGAATTGTTCGCATCGAGTAAACAAATTTTCCTAATCTTTCTGTTCAAGCGCCATCTAC” the binding signal was 1.1 RPM ratio (pull-down/input). With “GATGATTGTTCTCCCAGCTGATGAATTTGAGTTTTCGAGTAAACAAATTTTCCTAATCTTTCTGTTCAAGCGCCATCTAC” the binding signal was 0.885 RPM ratio (pull-down/input). For “GATGATTGTTCTCCCAGCTGATGAATTTCATAGGTCGAGTAAACAAATTTTCCTAATCTTTCTGTTCAAGCGCCATCTAC”, the binding signal was 0.343 RPM ratio (pull-down/input). For “GATGATTGTTCTCCCAGCTGATGAATTCGCATTGTCGAGTAAACAAATTTTCCTAATCTTTCTGTTCAAGCGCCATCTAC”, the binding signal was 3.91 RPM ratio (pull-down/input). In the case of “GATGATTGTTCTCCCAGCTGATGAATTCCGTGCCTCGAGTAAACAAATTTTCCTAATCTTTCTGTTCAAGCGCCATCTAC”, the binding signal is reported as 0.796 RPM ratio (pull-down/input). In the case of “GATGATTGTTCTCCCAGCTGATGAATTATCGTATTCGAGTAAACAAATTTTCCTAATCTTTCTGTTCAAGCGCCATCTAC”, the binding signal is reported as 1.35 RPM ratio (pull-down/input). In the case of “GATGATTGTTCTCCCAGCTGATGAATTGGCGACGTCGAGTAAACAAATTTTCCTAATCTTTCTGTTCAAGCGCCATCTAC”, the binding signal is reported as 0.41 RPM ratio (pull-down/input). “GATGATTGTTCTCCCAGCTGATGAATTGTATTATTCGAGTAAACAAATTTTCCTAATCTTTCTGTTCAAGCGCCATCTAC” was tested, and the binding signal was 5.22 RPM ratio (pull-down/input). With “GATGATTGTTCTCCCAGCTGATGAATTTTGACCATCGAGTAAACAAATTTTCCTAATCTTTCTGTTCAAGCGCCATCTAC” the binding signal was 0.551 RPM ratio (pull-down/input). “GATGATTGTTCTCCCAGCTGATGAATTGTAATCTTCGAGTAAACAAATTTTCCTAATCTTTCTGTTCAAGCGCCATCTAC” was tested, and the binding signal was 0.84 RPM ratio (pull-down/input). In the case of “GATGATTGTTCTCCCAGCTGATGAATTCGCAATTTCGAGTAAACAAATTTTCCTAATCTTTCTGTTCAAGCGCCATCTAC”, the binding signal is reported as 1.92 RPM ratio (pull-down/input). In the case of “GATGATTGTTCTCCCAGCTGATGAATTCTAGACCTCGAGTAAACAAATTTTCCTAATCTTTCTGTTCAAGCGCCATCTAC”, the binding signal is reported as 0.236 RPM ratio (pull-down/input). With “GATGATTGTTCTCCCAGCTGATGAATTCTTGCATTCGAGTAAACAAATTTTCCTAATCTTTCTGTTCAAGCGCCATCTAC” the binding signal was 6.02 RPM ratio (pull-down/input). For “GATGATTGTTCTCCCAGCTGATGAATTCGGCCATTCGAGTAAACAAATTTTCCTAATCTTTCTGTTCAAGCGCCATCTAC”, the binding signal was 3.92 RPM ratio (pull-down/input). For “GATGATTGTTCTCCCAGCTGATGAATTCTGCCTCTCGAGTAAACAAATTTTCCTAATCTTTCTGTTCAAGCGCCATCTAC”, the binding signal was 5.87 RPM ratio (pull-down/input). “GATGATTGTTCTCCCAGCTGATGAATTCCGCCTCTCGAGTAAACAAATTTTCCTAATCTTTCTGTTCAAGCGCCATCTAC” was tested, and the binding signal was 6.3 RPM ratio (pull-down/input). With “GATGATTGTTCTCCCAGCTGATGAATTGTGAGGCTCGAGTAAACAAATTTTCCTAATCTTTCTGTTCAAGCGCCATCTAC” the binding signal was 0.816 RPM ratio (pull-down/input). For “GATGATTGTTCTCCCAGCTGATGAATTATGGCTCTCGAGTAAACAAATTTTCCTAATCTTTCTGTTCAAGCGCCATCTAC”, the binding signal was 0.643 RPM ratio (pull-down/input). With “GATGATTGTTCTCCCAGCTGATGAATTCGACAGGTCGAGTAAACAAATTTTCCTAATCTTTCTGTTCAAGCGCCATCTAC” the binding signal was 0.284 RPM ratio (pull-down/input). With “GATGATTGTTCTCCCAGCTGATGAATTTGAGTAGTCGAGTAAACAAATTTTCCTAATCTTTCTGTTCAAGCGCCATCTAC” the binding signal was 0.778 RPM ratio (pull-down/input). In the case of “GATGATTGTTCTCCCAGCTGATGAATTCCACCCGTCGAGTAAACAAATTTTCCTAATCTTTCTGTTCAAGCGCCATCTAC”, the binding signal is reported as 0.242 RPM ratio (pull-down/input). For “GATGATTGTTCTCCCAGCTGATGAATTGCTTCTGTCGAGTAAACAAATTTTCCTAATCTTTCTGTTCAAGCGCCATCTAC”, the binding signal was 0.468 RPM ratio (pull-down/input). With “GATGATTGTTCTCCCAGCTGATGAATTTATATACTCGAGTAAACAAATTTTCCTAATCTTTCTGTTCAAGCGCCATCTAC” the binding signal was 3.39 RPM ratio (pull-down/input). In the case of “GATGATTGTTCTCCCAGCTGATGAATTATATTTATCGAGTAAACAAATTTTCCTAATCTTTCTGTTCAAGCGCCATCTAC”, the binding signal is reported as 5.59 RPM ratio (pull-down/input). For “GATGATTGTTCTCCCAGCTGATGAATTTTCTTTATCGAGTAAACAAATTTTCCTAATCTTTCTGTTCAAGCGCCATCTAC”, the binding signal was 1.27 RPM ratio (pull-down/input). “GATGATTGTTCTCCCAGCTGATGAATTTATTTACTCGAGTAAACAAATTTTCCTAATCTTTCTGTTCAAGCGCCATCTAC” was tested, and the binding signal was 6.74 RPM ratio (pull-down/input). “GATGATTGTTCTCCCAGCTGATGAATTGTTTTTGTCGAGTAAACAAATTTTCCTAATCTTTCTGTTCAAGCGCCATCTAC” was tested, and the binding signal was 4.16 RPM ratio (pull-down/input).

From paper PMC12820563, “FoxP3 forms a head-to-head dimer in vivo and stabilizes its multimerization on adjacent microsatellites”
